The full ranking holds about 33,000 sequences; the median of “E-score (-0.5 to 0.5)” is about -0.035, and the highest 2% start at about 0.35. The entries come from a sample that favours the highest values as a whole.
target: T1, Pdr3 (UniProt P33200); assay: PBM E-score (8-mer binding enrichment) (E-score (-0.5 to 0.5)); higher = stronger / more preferred TF binding; conditions: protein concentration: 200 nM; construct: GST-full length
T1 sequence: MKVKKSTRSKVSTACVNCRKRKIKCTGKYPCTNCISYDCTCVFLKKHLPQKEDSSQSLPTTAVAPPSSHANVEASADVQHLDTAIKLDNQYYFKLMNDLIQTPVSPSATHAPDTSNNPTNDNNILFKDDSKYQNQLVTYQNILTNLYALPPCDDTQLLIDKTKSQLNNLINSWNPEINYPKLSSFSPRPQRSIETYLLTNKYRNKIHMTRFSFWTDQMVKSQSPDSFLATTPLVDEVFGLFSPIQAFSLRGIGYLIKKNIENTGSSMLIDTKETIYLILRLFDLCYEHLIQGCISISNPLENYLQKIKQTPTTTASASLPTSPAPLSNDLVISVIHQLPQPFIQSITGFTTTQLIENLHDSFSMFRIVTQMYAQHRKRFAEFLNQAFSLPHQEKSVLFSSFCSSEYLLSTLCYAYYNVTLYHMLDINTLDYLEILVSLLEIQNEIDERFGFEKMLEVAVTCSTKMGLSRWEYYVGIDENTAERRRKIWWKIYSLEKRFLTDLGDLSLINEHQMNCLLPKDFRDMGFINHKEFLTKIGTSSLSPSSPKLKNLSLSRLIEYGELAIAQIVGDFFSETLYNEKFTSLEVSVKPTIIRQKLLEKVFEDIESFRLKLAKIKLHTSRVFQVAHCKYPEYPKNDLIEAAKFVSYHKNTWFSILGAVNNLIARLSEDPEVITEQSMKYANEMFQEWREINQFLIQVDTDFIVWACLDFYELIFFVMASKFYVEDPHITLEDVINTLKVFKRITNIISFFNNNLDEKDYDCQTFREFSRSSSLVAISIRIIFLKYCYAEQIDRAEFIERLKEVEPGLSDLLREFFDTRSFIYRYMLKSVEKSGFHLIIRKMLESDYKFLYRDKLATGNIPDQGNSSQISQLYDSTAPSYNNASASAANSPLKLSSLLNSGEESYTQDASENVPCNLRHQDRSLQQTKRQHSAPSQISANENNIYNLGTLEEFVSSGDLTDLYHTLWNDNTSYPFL
Experimental: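 Universal 'all 10-mer' protein binding microarrays (Agilent AMADID 015681) probed with GST-tagged S. cerevisiae TFs (full-length or DBD) made by in vitro transcription/translation (PURExpress), about 100-200 nM. Bound TF was detected with fluorescent anti-GST. Each ungapped 8-mer (which stands for itself and its reverse complement) is scored by the PBM enrichment score (E-score), a modified Wilcoxon-Mann-Whitney statistic from -0.5 to +0.5, computed with the Universal PBM Analysis Suite. Scale: above 0.35 generally sequence-specific binding.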

| Sequence | PBM E-score |
| --- | --- |
| AGGGATTC | -0.0434 |
| CGGATATC | 0.391 |
| ATGCGCGA | 0.0846 |
| ACCGCGGG | 0.472 |
| GGGGATTA | 0.162 |
| CACAGCAG | -0.234 |
| ATATCCCC | 0.0317 |
| TAGGGGAA | -0.157 |
| GTGCGGCA | 0.0901 |
| CTCAAAAA | -0.0515 |
| GCTCGGAA | 0.413 |
| GACCTATA | 0.0796 |
| GACCGGGA | 0.304 |
| ACGCCGCC | 0.0831 |
| CAGATGCG | -0.126 |
| TACGGCCA | -0.0624 |
| ACCCGGGC | 0.424 |
| TGGATACA | -0.189 |
| CTTCAGGC | -0.224 |
| GGCGGGGA | 0.292 |
| AGGAGGCA | -0.127 |
| GCTCCGGA | 0.461 |
| ATCCGGAC | 0.355 |
| CATTCTCC | -0.105 |
| AACCGGAG | 0.326 |

| Sequence | PBM E-score |
| --- | --- |
| ACCGGGCA | 0.102 |
| ACTCGGAT | 0.256 |
| AGGCGGCG | 0.0493 |
| CATACCCC | 0.0622 |
| CGATTCGA | 0.143 |
| CCGGGTCG | 0.378 |
| AATCCGTA | 0.165 |
| TATCGGAA | 0.419 |
| TACTCGGA | 0.336 |
| AGGCCGGA | 0.256 |
| AGAGGCAC | -0.154 |
| GCGCGGAC | 0.305 |
| ATTACGGC | 0.0318 |
| GGCAGAAC | 0.123 |
| GCCACGGA | 0.415 |
| ATCCGGAG | 0.433 |
| CAAGGATC | -0.0745 |
| AACTCGAC | 0.0587 |
| GAGACTCC | 0.0113 |
| CGGGGAAC | 0.258 |
| ACCCCGTA | 0.006 |
| AGCCGGAT | 0.391 |
| AAGCAGCG | 0.017 |
| CATCCCAG | -0.106 |
| AAAGACTA | -0.113 |

| Sequence | PBM E-score |
| --- | --- |
| AGTTCCAG | -0.0101 |
| CGACCGAG | 0.124 |
| ACCCGGCT | 0.24 |
| CACCCGCC | 0.332 |
| AGCCCTCA | -0.248 |
| ATACTCCC | 0.127 |
| CATGTGCG | 0.0377 |
| AGGAACTA | 0.0717 |
| CATTTCCG | 0.411 |
| CGGATCCG | 0.489 |
| AATCCGCA | 0.246 |
| AAACGGAA | 0.469 |
| AATTCCTG | -0.021 |
| ACTTACCG | 0.233 |
| ATTTCCCA | 0.0046 |
| ACATGAGG | -0.0733 |
| CACCCGGA | 0.412 |
| CATGAGTA | -0.168 |
| AAAACTCT | -0.109 |
| AACCGGGA | 0.243 |
| ATATCCGA | 0.346 |
| AGCCCGAG | -0.044 |
| AGGAAATA | 0.121 |
| GCAGGAAA | -0.081 |
| ACCTACGC | -0.0495 |

| Sequence | PBM E-score |
| --- | --- |
| CAATAAGA | -0.172 |
| ACGGACCG | 0.309 |
| GTCCCAAA | -0.154 |
| AGTTCCTG | -0.0933 |
| CCGTGGAC | 0.274 |
| CCGATTCG | 0.25 |
| CACTAGCG | -0.0368 |
| CCTAGGTA | -0.174 |
| CTAAGAAC | 0.165 |
| CGGGACAG | 0.359 |
| AATATTCG | 0.0118 |
| CCCCGGGG | 0.412 |
| CCCGACCA | 0.155 |
| AATCCGTC | 0.314 |
| AGATTGTC | 0.0868 |
| AGACAGTC | -0.0923 |
| ACTGGAAC | 0.0779 |
| AGGGTTCC | 0.249 |
| GGAGCACA | 0.0257 |
| AATTCAGC | 0.0247 |
| GCACGGAA | 0.451 |
| AACCCGGA | 0.384 |
| TCTCTACA | -0.249 |
| GCGGAGAC | 0.336 |
| AGCATACC | -0.0406 |

| Sequence | PBM E-score |
| --- | --- |
| ATTCAAAA | 0.0638 |
| CGCGGTCC | 0.384 |
| GACCTACC | 0.0277 |
| GACGCTAA | -0.213 |
| CCGTCCCC | 0.166 |
| CGGTCGAG | -0.014 |
| ATCCGCCA | 0.185 |
| AGTCTCGG | 0.101 |
| CAACTTCC | 0.225 |
| AATCTTTC | 0.13 |
| CTAATCTC | -0.0806 |
| AAGGAAGA | -0.2 |
| CCGGAAAC | 0.447 |
| CGCGGCAA | 0.341 |
| CCGGAGGC | 0.292 |
| CGTGGAAG | 0.208 |
| AAGGAATA | -0.0227 |
| TCGGGACA | 0.167 |
| GAGTACTC | 0.0872 |
| CGCCGGAC | 0.316 |
| CCACGTGA | -0.0844 |
| CTTCCTGA | 0.0336 |
| CCTCGGCG | 0.376 |
| AGGGAAAT | -0.115 |
| GGGAAACA | 0.161 |

| Sequence | PBM E-score |
| --- | --- |
| AGTTTCCA | 0.0305 |
| AAGGAATG | 0.126 |
| ACCGGGAG | 0.144 |
| TCCATGGA | 0.423 |
| GGCGGGAC | 0.295 |
| GCCGCCGA | 0.292 |
| CGGTACCC | -0.0572 |
| ATCCGAAC | 0.316 |
| CGGGCCCG | 0.44 |
| CCGGAACC | 0.476 |
| ACCGTCAA | -0.00477 |
| AATAGCGC | 0.0976 |
| CGCGGGTA | 0.363 |
| ATCAACGG | 0.247 |
| GTTTCCCA | 0.0393 |
| CCGGGCTC | 0.224 |
| CCGCCGGA | 0.415 |
| ACTTCCGA | 0.355 |
| CGCCGGTA | 0.13 |
| GGTGCGCA | 0.191 |
| AGATCCGC | 0.351 |
| CAACGGAG | 0.307 |
| CCAACCGC | 0.146 |
| GTAACCCA | 0.0499 |
| CTCGCGCA | -0.029 |

| Sequence | PBM E-score |
| --- | --- |
| AGCAAGTA | -0.149 |
| AAGATTGA | -0.131 |
| CGAAAAAG | 0.159 |
| ACTTCCCC | -0.132 |
| AGGAAGTA | 0.0507 |
| ACCTGACT | -0.131 |
| TCCAAGGA | -0.00825 |
| CACAGTAC | -0.0825 |
| CGGTACCG | 0.362 |
| CGGGATCA | 0.344 |
| TGAGTCCA | -0.18 |
| TGCCGGCA | 0.385 |
| CTCCGCGA | 0.258 |
| ATCAGGAT | 0.113 |
| GGATTCCC | 0.231 |
| ATAGCTAC | -0.0621 |
| CAGTTCCC | 0.342 |
| ACAACGGG | 0.221 |
| CTCCGGTA | 0.321 |
| TAACGGTA | 0.0452 |
| ATGCGAAG | -0.0662 |
| AACCCGCG | 0.431 |

Source: the supplement of paper PMC3334620
